FadD28 FP inh = M. tuberculosis FadD28 bisubstrate binding inhibition. FadD28 bisubstrate probe binding, fluorescence polarization. inhibition, % at 12.5 µM. 0.22% of 360,000 active. AID 588549; in the data active = inhibition above about 8.5%, passing the limit was not always enough
Y pestis TopoI = Y. pestis Topo-I inhibition via cleavage products; Y. pestis Topo-I cleavage product accumulation, plate reader; AID 504884; activity, % at 10 µM; 0.064% of 360,000 active; in the data active = activity above about 50%, passing the limit was not always enough
Vc quorum ag-1 = quorum light induction in luxS cqsA deficient V. cholerae; AID 588436; activation, % at 18.7 µM; V. cholerae BH1578 lux reporter, luminescence, 6 h; 0.16% of 350,000 active; in the data active = activation mostly above about 9.7%, no sharp cut-off
BioA inh = blocks M. tuberculosis BioA enzyme activity | purified M. tuberculosis BioA enzyme, plate reader | inhibition, % at 9.99 µM | 0.096% of 360,000 active; in the data active = inhibition above about 40%
TcdB GH inh = blocks C. difficile toxin B glycohydrolase activity | TcdB glycohydrolase enzymatic assay, plate reader | inhibition, % at 9.99 µM | 0.24% of 350,000 active | AID 652162; in the data active = inhibition above about 10%
Target sequence (P18177 whole entry, looked up): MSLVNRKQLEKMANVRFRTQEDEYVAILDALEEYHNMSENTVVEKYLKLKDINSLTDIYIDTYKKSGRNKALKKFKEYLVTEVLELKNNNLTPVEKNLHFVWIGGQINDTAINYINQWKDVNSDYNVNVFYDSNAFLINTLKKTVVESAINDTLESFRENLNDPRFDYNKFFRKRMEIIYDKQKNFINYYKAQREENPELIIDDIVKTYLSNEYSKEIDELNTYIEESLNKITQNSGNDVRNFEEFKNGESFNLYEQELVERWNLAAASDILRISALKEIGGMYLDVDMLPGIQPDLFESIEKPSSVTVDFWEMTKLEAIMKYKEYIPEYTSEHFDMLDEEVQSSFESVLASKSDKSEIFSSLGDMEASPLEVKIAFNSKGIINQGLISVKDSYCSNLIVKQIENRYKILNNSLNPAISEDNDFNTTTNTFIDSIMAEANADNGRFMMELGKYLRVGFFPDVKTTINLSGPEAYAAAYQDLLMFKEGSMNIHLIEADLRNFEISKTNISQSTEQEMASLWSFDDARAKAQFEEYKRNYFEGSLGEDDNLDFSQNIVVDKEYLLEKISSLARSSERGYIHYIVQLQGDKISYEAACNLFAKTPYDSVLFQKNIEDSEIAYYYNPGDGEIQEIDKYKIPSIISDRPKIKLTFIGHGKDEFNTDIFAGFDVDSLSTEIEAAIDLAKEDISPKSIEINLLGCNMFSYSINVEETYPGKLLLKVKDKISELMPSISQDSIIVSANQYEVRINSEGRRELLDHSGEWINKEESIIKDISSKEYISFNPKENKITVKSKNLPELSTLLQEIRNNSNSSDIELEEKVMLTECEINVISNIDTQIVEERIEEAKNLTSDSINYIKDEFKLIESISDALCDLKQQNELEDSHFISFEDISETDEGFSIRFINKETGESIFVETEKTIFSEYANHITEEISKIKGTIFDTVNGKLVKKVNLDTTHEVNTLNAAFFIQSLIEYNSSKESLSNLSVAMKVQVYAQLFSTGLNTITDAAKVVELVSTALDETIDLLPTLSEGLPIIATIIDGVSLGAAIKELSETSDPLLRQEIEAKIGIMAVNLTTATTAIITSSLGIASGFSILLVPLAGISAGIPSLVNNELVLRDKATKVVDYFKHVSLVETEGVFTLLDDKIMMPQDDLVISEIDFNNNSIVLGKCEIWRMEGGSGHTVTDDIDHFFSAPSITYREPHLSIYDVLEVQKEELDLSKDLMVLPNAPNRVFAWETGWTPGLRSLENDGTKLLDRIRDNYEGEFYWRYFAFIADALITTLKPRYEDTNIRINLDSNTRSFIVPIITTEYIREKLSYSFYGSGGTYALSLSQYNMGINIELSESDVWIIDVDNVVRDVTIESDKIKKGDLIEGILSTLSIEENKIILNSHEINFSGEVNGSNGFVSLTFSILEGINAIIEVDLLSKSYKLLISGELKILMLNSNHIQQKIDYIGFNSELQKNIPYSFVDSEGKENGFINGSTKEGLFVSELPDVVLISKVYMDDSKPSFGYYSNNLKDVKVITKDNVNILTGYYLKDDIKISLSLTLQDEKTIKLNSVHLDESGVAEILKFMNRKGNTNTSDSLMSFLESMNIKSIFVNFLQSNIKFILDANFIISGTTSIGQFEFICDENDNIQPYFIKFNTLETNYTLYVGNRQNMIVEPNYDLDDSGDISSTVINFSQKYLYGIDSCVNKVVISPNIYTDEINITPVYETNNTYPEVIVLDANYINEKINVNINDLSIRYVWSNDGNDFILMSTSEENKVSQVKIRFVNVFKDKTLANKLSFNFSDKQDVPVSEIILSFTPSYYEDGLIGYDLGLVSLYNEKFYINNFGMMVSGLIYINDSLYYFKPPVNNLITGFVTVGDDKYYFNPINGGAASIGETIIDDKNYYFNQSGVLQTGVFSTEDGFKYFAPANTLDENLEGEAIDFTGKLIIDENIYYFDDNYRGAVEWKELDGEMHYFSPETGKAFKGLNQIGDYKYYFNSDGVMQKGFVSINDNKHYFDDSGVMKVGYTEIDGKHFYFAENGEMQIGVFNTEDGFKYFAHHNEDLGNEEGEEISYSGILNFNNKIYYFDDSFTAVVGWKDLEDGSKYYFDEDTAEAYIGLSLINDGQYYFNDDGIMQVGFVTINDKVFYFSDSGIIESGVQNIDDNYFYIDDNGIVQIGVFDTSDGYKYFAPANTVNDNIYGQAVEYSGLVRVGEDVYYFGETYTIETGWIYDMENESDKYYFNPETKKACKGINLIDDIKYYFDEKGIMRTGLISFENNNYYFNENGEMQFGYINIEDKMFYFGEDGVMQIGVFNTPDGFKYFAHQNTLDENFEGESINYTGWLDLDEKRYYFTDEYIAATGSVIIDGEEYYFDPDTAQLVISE
Vc quorum ag-2 = induces V. cholerae light production without autoinducers; shares compounds with Vc quorum ag-1; activation, % at 50 µM; 620 tested, under 10 active; V. cholerae BH1578 lux reporter, luminescence, 6 h; AID 602243; call rule not given here
HeLa 24h tox = cytotoxicity in HeLa cells at 24 hours; shares compounds with Vc quorum ag-1; HeLa viability, CellTiter-Glo ATP luminescence; activity change, negative = cytotoxicity, % at 35 µM; 25 tested, under 10 active; AID 624140;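 active = signal drop with fitted half-maximal concentration at or below twice the highest valid dose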
* hit, by the source's call; i = inactive; / = not tested or not shown; + = active, no number. An excerpt weighted towards active compounds, which were near 0.58% of everything screened.

SMILES	FadD28 FP inh	Y pestis TopoI	Vc quorum ag-1	BioA inh	TcdB GH inh	Vc quorum ag-2	others
COC(=O)c1cc(Br)ccc1OC(=O)c1cccnc1	-0.2	-6.2	16.7*	-1.0	/	0.1
CCN1CCN(C(=O)c2ccc(COc3ccc(Cl)cc3)o2)CC1	-0.5	20.2	12.5	/	/	1.3
COCCNC(=O)[C@H]1[C@H](CO)[C@H]2Cn3c(cccc3=O)[C@@H]1N2Cc1cc(F)ccc1F	/	/	/	0.8	-0.7	/
Cc1nn(CCOc2ccccc2)c(=O)n1-c1ccccc1	-0.4	5.6	-14.3	2.3	/	/
CCCCCn1c(N2CCC(Cc3ccccc3)CC2)nc2c1c(=O)[nH]c(=O)n2C	-3.5	44.4	-0.3	-0.1	/	/
CCc1ccc(NS(=O)(=O)c2cccs2)cc1	0.6	5.2	21.4*	0.8	2.6	0.8
CC(=O)c1cccc(NC(=O)CSc2nc(=O)n(CCCN3CCOCC3)c3c2CCC3)c1	-0.4	14.5	31.2*	5.8	0.2	6.5
CCN1/C(=C/C=C/c2sc3ccccc3[n+]2CC)Sc2ccccc21	-4.4	-4.4	-3.0	0.9	/	/
CCCCN1C(=O)C(O)(CC(=O)c2ccccn2)c2ccccc21 (stereo not given)	-1.0	-5.3	44.4*	/	0.5	199.8
CS(=O)(=O)Nc1ccc2c(c1)[C@@H]1C[C@@H](CC(=O)O)O[C@H](CO)[C@@H]1O2	/	/	/	/	-1.5	/
CN(C(=O)COc1ccccc1)C1CCS(=O)(=O)C1 (stereo not given)	-0.9	4.9	-0.3	/	-0.5	/
Clc1ccc(-n2c(SC/C=C/c3ccccc3)nnc2-c2cccnc2)cc1	-6.4	22.3	i	5.1	/	/
CN(C)CCCNC(=O)[C@@H]1[C@@H](CO)[C@@H]2Cn3c(ccc(-c4ccncc4)c3=O)[C@H]1N2C(=O)C1CC1	/	/	/	-0.8	-1.6	/
CC(C)CC#Cc1ccc2c(c1)O[C@H](CN(C)C(=O)Cc1cccnc1)[C@@H](C)CN([C@H](C)CO)S2(=O)=O	/	/	/	1.7	/	/
COCc1nnc(NS(=O)(=O)c2ccc(Br)cc2)s1	-0.4	0.0	27.8*	1.0	/	0.1
CCS(=O)(=O)N[C@H]1CC[C@@H](CC(=O)NCc2ccc(Cl)cc2)O[C@@H]1CO	/	/	/	2.7	-0.1	/
CCC(CC)c1nnc(NC(=O)COc2ccc3c(C)cc(=O)oc3c2)s1	/	-5.0	25.0	0.0	/	0.2
CN1[C@H](C(=O)NCC2CC2)[C@@H](CO)[C@@H]2Cn3c(ccc(-c4ccc(F)cc4)c3=O)[C@@H]21	/	/	/	2.2	-1.2	/
CCc1ccc(C(=O)Nc2nnnn2CC)cc1	/	/	/	/	/	/	HeLa 24h tox=-5.1
CO[C@@H]1CN(C)C(=O)c2cc(NC(C)=O)ccc2OC[C@@H](C)N(C(=O)c2ccccn2)C[C@@H]1C	/	/	/	-4.0	0.5	/
CC(=O)Nc1nonc1NC(C)=O	-1.5	0.5	25.8*	0.4	/	0.6
CO[C@@H]1CN(C)C(=O)c2cc(NC(C)=O)ccc2OC[C@H](C)N(Cc2cccc(F)c2)C[C@@H]1C	/	/	/	-2.7	-2.4	/
COc1cc(NC(=O)c2ccccc2)c(OC)cc1NC(=O)CN1C(=O)N(C)C2(CCCCC2)C1=O	-1.9	-1.7	14.3	-0.1	1.5	1.3
COc1c(C)cccc1C(=O)Nc1ccc(OCC(=O)N2CCOCC2)cc1C	-2.9	6.9	10.8	-0.1	-1.2	0.0
CCN1[C@@H]2c3ccc(/C=C/c4ccccc4)c(=O)n3C[C@H]1[C@H](CO)[C@H]2C(=O)N1CCOCC1	/	/	/	0.8	0.4	/
SMILES	FadD28 FP inh	Y pestis TopoI	Vc quorum ag-1	BioA inh	TcdB GH inh	Vc quorum ag-2	others
Cc1cc(C)cc(OC(=O)c2cccnc2)c1	-0.5	5.7	32.2*	0.7	-0.2	0.1
COc1ccc(C)c2sc(N3CCCC3)nc12	-1.4	-8.7	27.8*	1.0	/	1.1
CC(C)(C)OC(=O)NCCCC(CCCNC(=O)OC(C)(C)C)C(=O)O	1.4	-7.5	12.5	-4.6	/	0.2
C(=N\n1cnnc1)/c1cccc(OCCOc2ccccc2)c1	-2.8	9.0	2.4	2.0	/	/
C[C@H](CO)N1C[C@H](C)[C@@H](CN(C)S(=O)(=O)c2cn(C)cn2)Oc2ccc(NC(=O)Nc3cccc4ccccc34)cc2CC1=O	/	/	/	-2.5	0.1	/
C/C=C/c1ccc(O)c(OC)c1	-3.4	-2.4	-0.3	0.2	-7.8	/
Cc1ccc(/C=C2\SC(=S)N(Cc3ccccc3)C2=O)o1	-0.9	2.9	-0.3	-3.0	/	/
Oc1ccc(-c2cn3c(n2)SCC3)cc1	-0.2	-2.9	16.7*	0.6	/	0.5
O=C(NCc1ccco1)C1CCCN1S(=O)(=O)c1ccc2ccccc2c1 (stereo not given)	-0.6	3.0	14.3	-1.6	1.9	0.2
CCCc1cc(=O)[nH]c(Nc2ccc(N3CCCCC3)cc2)n1	0.1	-5.4	+	-0.1	/	i
CC(=O)Nc1ccc(NC(=O)c2ccccc2C)cc1	1.2	3.3	257.1*	-1.5	1.2	-0.2
Cc1cccc(-c2cc3nc4c(c(N5CCC6(CC5)OCCO6)n3n2)CCCC4)c1	-0.2	3.5	1.4	-0.3	0.8	-0.1
O=C(C[C@H]1C[C@H]2c3cc(NC(=O)Nc4ccccc4)ccc3O[C@H]2[C@@H](CO)O1)NCc1ccncc1	/	/	/	-1.3	0.6	/
CCC(=O)N1[C@H](CO)[C@@H](c2ccccc2)C12CN(Cc1cccnc1)C2	/	/	/	/	-2.2	/
COCc1cc(C)nc(SCc2ccc(Cl)cc2)c1C#N	/	29.9	i	6.4	-0.9	/
COCC#Cc1ccc2c(c1)O[C@H](CN(C)C(=O)CC1CC1)[C@H](C)CN([C@@H](C)CO)S2(=O)=O	/	/	/	0.0	3.4	/
Cc1nn(-c2ccccc2)c(C)c1NC(=O)COC(=O)c1cccc(OC(F)F)c1	-2.8	-3.6	26.1	/	0.9	0.1
Cc1nc(S(=O)(=O)NC2CCCCC2)c(C#N)c(C)c1Cl	-4.7	-1.8	i	-0.3	/	/
CCCOC(=O)c1ccc(Oc2c(-c3ccc(O)cc3O)n[nH]c2C)cc1	-0.8	-3.5	/	0.9	/	/
CCCCN1C(=O)C(O)(CC(=O)c2ccccc2OC)c2ccccc21 (stereo not given)	1.1	8.2	-0.2	-1.8	-3.9	/
Cc1ccc(Oc2nccc(-c3ccc(Cl)cc3)n2)cc1	1.2	7.8	12.5	/	/	0.1
CCC(=O)c1coc2ccc(O)cc12	-4.8	-8.5	25.0*	-0.3	/	0.4
CCCCc1ccc(Nc2nc(CCC)cc(=O)[nH]2)cc1	-3.1	16.5	i	1.3	/	/
CN(Cc1cn[nH]c1-c1cc2ccccc2o1)CC1CCOCC1	-0.7	-2.3	25.1*	/	0.7	0.7
O=C(NC(=S)Nc1ccc(N2CCOCC2)cc1)c1cccc(Cl)c1	1.3	17.8	-0.3	/	2.3	/
COc1ccc(CCNC(=O)c2nnn(-c3ccc4c(c3)OCCO4)c2N)cc1OC	-3.0	2.2	7.6*	0.3	/	1.3
Cc1c(Cl)cccc1-n1cnc(=O)c2ccccc21	0.3	-1.7	2.6	/	0.3	/	HeLa 24h tox=-5.6
Cc1ccc(NC(=O)CN2C(=O)S/C(=C\c3cc(C)n(C)c3C)C2=O)cc1	-1.8	-0.8	-0.4	-0.4	/	/

Bioassay records as filed in PubChem.
